Experiment [1] deals with T1, Serine/threonine-protein kinase D2 (Homo sapiens) (UniProt Q9BZL6).
T1 sequence (whole entry): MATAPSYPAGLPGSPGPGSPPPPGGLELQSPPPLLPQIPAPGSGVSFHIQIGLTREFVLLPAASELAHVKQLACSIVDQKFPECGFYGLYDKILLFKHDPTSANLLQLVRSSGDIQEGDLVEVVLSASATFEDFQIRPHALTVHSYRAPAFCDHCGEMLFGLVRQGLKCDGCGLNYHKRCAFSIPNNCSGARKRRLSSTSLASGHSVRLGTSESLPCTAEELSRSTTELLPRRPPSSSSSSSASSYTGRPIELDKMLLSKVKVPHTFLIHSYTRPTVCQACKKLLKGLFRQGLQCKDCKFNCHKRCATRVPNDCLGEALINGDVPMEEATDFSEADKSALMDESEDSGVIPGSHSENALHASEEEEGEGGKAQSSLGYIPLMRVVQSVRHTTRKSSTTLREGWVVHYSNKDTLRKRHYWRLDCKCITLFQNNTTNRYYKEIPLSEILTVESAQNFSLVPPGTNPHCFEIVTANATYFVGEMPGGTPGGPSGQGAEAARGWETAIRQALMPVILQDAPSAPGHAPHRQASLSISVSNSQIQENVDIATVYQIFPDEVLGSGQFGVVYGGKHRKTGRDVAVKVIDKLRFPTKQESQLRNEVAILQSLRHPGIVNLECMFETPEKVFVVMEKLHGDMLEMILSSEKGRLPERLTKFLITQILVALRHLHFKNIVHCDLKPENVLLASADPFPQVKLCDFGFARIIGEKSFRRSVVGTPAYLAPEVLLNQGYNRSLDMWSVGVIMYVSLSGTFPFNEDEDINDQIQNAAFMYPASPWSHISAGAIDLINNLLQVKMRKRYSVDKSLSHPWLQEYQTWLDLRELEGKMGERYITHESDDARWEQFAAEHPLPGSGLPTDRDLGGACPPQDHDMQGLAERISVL
As to conditions: at 1 µM.

For experiment [2], the target named is T2, Serine/threonine-protein kinase D3 (Homo sapiens) (UniProt O94806).
T2 sequence (whole entry): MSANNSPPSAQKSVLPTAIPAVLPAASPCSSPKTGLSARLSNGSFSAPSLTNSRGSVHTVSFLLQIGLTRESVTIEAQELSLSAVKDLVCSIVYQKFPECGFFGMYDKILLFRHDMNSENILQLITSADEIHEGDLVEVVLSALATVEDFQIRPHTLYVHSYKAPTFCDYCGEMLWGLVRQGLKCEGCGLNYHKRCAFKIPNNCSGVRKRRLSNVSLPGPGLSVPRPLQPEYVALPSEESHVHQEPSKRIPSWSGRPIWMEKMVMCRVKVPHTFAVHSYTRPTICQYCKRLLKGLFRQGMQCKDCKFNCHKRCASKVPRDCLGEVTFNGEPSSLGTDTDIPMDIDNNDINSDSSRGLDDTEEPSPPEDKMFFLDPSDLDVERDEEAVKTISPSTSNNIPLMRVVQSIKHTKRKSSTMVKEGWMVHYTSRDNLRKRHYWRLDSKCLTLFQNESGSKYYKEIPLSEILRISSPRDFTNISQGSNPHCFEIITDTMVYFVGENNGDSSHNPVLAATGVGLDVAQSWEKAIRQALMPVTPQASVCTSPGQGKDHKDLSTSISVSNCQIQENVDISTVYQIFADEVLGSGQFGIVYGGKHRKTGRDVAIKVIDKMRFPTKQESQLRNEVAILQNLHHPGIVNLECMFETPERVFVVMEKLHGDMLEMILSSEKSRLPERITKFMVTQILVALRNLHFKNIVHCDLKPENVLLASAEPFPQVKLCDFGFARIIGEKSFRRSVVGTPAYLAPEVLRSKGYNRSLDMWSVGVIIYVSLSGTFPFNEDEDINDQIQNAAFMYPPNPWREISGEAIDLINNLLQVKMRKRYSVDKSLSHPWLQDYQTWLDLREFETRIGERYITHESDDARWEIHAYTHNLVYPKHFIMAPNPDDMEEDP
To be noted: at 0.1 µM.

For experiment [3], the target named is T2, Serine/threonine-protein kinase D3 (Homo sapiens). As to conditions: at 1 µM.
Experiment [4] has as its target T3, cGMP-dependent protein kinase 1 (Homo sapiens) (UniProt Q13976).
T3 sequence (whole entry): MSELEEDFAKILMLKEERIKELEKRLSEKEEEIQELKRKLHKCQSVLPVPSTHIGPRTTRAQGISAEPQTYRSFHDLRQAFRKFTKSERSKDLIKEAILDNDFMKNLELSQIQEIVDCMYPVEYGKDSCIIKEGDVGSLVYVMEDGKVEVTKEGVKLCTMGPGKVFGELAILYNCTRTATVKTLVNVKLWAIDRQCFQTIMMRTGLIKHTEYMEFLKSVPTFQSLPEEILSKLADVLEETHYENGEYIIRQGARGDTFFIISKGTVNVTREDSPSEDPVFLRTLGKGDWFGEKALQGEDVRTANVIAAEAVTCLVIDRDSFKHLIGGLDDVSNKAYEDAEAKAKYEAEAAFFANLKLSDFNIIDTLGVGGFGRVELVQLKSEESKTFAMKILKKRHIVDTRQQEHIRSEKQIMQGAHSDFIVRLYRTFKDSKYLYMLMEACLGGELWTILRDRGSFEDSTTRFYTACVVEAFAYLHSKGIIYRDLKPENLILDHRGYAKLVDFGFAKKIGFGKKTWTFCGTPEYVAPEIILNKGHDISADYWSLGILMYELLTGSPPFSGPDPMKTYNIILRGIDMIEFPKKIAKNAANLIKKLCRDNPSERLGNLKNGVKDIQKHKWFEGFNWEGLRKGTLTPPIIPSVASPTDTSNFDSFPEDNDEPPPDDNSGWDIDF
To be noted: at 0.1 µM.

For experiment [5], the target named is T3, cGMP-dependent protein kinase 1 (Homo sapiens). As to conditions: at 1 µM.
Experiment [6] has as its target T4, cGMP-dependent protein kinase 2 (Homo sapiens) (UniProt Q13237).
T4 sequence (whole entry): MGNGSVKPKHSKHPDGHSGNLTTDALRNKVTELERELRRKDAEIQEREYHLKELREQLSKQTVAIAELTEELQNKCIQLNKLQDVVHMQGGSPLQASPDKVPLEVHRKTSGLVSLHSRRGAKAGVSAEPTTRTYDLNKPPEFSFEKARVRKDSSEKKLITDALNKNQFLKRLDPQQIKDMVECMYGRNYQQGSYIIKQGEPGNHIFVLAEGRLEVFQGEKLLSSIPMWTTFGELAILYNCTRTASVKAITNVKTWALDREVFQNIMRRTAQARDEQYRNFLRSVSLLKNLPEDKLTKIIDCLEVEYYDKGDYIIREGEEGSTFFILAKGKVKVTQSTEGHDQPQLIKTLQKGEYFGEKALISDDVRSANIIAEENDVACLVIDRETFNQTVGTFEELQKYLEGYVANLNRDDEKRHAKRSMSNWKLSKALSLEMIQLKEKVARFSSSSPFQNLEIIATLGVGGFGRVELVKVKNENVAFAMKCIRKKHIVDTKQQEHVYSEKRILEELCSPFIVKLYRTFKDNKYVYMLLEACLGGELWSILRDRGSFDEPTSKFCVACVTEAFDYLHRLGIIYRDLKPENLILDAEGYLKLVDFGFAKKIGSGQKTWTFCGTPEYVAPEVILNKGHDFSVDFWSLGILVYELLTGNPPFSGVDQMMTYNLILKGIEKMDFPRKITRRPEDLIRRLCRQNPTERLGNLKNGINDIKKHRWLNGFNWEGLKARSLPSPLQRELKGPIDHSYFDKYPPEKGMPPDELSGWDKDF
To be noted: at 0.1 µM.

Experiment [7] deals with T4, cGMP-dependent protein kinase 2 (Homo sapiens). To be noted: at 1 µM.
The target in experiment [8] is T5, cAMP-dependent protein kinase catalytic subunit PRKX (Homo sapiens) (UniProt P51817).
T5 sequence (whole entry): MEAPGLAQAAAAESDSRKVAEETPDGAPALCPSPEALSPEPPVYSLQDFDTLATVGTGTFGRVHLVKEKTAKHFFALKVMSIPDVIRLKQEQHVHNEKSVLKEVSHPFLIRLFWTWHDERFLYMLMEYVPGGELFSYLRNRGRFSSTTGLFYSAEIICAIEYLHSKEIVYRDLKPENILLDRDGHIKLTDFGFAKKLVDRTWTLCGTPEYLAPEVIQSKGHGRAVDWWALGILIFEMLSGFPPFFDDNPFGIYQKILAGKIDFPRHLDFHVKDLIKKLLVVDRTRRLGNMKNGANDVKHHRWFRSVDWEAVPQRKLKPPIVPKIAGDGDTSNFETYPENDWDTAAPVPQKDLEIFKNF
As to conditions: at 0.1 µM.

The target in experiment [9] is T5, cAMP-dependent protein kinase catalytic subunit PRKX (Homo sapiens). As to conditions: at 1 µM.
Experiment [10] concerns the target Rho-associated protein kinase 1 (Homo sapiens) (UniProt Q13464). To be noted: at 0.1 µM.
For experiment [11] the target is unchanged. As to conditions: at 1 µM.
Experiment [12] addresses Rho-associated protein kinase 2 (Homo sapiens) (UniProt O75116). As to conditions: at 0.1 µM.
Experiment [13] shares this target. As to conditions: at 1 µM.
Experiment [14] addresses Ribosomal protein S6 kinase alpha-1 (Homo sapiens) (UniProt Q15418). To be noted: at 0.1 µM.
Experiment [15] has the same target. To be noted: at 1 µM.
Experiment [16] addresses Ribosomal protein S6 kinase alpha-3 (Homo sapiens) (UniProt P51812). To be noted: at 0.1 µM.
For experiment [17] the target is unchanged. As to conditions: at 1 µM.
For experiment [18], the target named is Ribosomal protein S6 kinase alpha-2 (Homo sapiens) (UniProt Q15349). As to conditions: at 0.1 µM.
Ribosomal protein S6 kinase alpha-2 (Homo sapiens), sequence (Q15349 whole entry): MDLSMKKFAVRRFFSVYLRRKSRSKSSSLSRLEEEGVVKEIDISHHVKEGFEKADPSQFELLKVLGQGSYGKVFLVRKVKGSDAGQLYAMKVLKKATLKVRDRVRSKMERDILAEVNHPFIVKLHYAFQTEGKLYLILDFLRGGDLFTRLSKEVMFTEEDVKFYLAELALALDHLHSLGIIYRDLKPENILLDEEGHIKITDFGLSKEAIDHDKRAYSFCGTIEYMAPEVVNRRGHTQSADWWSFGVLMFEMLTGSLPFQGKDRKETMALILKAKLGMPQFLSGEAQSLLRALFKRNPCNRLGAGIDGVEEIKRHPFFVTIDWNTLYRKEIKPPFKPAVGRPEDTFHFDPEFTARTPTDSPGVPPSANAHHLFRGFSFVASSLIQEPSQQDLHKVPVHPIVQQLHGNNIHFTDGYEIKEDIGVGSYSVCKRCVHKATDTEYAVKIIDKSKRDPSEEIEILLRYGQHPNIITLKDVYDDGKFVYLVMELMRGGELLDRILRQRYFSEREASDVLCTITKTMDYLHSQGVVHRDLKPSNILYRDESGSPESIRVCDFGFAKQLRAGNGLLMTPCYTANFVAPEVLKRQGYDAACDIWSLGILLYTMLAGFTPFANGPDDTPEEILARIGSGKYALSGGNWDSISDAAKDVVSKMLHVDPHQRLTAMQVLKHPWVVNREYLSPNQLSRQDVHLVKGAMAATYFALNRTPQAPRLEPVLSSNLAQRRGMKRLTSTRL
The target is the same in experiment [19]. To be noted: at 1 µM.
Experiment [20] addresses Ribosomal protein S6 kinase alpha-6 (Homo sapiens) (UniProt Q9UK32). As to conditions: at 0.1 µM.

In general, inhibition refers to the drop in the measured response relative to a control, in per cent.

Rho-associated protein kinase 1 (Homo sapiens), sequence (Q13464 2-1354 limits assumed): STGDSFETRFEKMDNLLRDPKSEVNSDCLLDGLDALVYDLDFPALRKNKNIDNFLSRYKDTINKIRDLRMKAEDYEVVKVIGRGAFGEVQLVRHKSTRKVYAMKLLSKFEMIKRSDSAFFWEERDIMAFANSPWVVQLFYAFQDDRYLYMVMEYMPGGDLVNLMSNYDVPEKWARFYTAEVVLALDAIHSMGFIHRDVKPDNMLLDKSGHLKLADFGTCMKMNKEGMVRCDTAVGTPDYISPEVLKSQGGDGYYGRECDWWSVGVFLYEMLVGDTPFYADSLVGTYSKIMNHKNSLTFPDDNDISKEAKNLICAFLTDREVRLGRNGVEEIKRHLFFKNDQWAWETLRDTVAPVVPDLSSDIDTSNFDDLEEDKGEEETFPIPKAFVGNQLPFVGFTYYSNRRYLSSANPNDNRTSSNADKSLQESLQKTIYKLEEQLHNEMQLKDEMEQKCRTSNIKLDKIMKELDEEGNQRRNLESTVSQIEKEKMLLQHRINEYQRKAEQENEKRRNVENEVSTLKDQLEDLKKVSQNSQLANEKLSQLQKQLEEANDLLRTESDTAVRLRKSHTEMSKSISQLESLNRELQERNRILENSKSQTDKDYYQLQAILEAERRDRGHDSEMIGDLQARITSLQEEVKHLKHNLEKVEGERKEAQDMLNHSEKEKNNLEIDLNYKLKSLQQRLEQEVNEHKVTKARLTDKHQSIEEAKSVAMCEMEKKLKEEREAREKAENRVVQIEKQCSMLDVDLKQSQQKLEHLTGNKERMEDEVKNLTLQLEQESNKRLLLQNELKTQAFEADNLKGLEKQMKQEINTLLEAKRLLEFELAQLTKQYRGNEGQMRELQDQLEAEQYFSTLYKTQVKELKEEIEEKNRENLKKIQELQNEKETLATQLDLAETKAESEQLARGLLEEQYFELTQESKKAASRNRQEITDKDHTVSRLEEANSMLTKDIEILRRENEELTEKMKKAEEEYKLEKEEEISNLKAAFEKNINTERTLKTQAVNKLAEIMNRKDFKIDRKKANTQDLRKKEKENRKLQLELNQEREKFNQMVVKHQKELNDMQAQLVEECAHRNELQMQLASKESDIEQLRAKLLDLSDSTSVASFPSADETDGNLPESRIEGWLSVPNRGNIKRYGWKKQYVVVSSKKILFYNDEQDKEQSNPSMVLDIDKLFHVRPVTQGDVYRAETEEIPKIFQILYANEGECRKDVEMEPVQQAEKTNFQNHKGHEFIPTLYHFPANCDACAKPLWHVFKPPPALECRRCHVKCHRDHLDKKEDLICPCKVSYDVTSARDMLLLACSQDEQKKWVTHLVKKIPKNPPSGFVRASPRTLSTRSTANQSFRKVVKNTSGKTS
Ribosomal protein S6 kinase alpha-1 (Homo sapiens), sequence (Q15418 whole entry): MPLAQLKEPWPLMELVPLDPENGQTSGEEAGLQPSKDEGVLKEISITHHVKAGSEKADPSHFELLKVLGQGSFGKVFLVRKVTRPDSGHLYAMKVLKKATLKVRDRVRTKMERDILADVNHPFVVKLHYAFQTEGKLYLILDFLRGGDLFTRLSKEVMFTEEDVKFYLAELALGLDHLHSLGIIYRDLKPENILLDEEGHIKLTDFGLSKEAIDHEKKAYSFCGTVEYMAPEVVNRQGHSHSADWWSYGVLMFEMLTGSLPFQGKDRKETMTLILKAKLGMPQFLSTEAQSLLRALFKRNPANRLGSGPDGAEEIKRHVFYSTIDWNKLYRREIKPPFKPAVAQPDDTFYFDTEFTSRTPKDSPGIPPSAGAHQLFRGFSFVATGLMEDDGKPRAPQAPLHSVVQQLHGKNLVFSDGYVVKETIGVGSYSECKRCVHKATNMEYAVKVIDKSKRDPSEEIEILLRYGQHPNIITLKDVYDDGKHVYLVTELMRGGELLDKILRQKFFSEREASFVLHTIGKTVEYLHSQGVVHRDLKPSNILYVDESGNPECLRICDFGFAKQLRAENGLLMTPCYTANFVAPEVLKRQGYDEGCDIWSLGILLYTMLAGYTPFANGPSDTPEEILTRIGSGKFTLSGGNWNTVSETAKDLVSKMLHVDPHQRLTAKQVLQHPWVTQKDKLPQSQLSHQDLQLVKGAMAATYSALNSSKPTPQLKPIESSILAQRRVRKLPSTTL
Ribosomal protein S6 kinase alpha-3 (Homo sapiens), sequence (P51812 whole entry): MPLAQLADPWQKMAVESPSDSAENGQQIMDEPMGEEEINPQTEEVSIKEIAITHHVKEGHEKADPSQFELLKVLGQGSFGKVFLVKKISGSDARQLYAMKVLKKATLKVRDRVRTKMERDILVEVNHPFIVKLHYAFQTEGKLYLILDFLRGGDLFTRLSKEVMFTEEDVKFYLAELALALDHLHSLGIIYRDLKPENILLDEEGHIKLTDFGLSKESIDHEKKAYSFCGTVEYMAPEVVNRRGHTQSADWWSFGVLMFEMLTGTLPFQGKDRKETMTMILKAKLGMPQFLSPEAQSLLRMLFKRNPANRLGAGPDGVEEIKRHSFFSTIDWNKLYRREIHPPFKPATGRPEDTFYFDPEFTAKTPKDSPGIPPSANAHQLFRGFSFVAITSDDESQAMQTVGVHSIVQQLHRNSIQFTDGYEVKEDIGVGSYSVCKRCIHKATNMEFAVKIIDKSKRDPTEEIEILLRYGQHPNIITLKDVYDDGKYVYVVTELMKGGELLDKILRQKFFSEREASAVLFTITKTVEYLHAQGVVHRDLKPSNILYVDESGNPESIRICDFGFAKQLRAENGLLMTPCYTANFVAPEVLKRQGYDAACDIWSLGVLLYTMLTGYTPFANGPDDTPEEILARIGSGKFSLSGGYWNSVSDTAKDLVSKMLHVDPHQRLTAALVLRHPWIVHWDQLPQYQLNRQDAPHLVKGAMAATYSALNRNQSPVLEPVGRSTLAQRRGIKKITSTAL
Rho-associated protein kinase 2 (Homo sapiens), sequence (O75116 whole entry, looked up): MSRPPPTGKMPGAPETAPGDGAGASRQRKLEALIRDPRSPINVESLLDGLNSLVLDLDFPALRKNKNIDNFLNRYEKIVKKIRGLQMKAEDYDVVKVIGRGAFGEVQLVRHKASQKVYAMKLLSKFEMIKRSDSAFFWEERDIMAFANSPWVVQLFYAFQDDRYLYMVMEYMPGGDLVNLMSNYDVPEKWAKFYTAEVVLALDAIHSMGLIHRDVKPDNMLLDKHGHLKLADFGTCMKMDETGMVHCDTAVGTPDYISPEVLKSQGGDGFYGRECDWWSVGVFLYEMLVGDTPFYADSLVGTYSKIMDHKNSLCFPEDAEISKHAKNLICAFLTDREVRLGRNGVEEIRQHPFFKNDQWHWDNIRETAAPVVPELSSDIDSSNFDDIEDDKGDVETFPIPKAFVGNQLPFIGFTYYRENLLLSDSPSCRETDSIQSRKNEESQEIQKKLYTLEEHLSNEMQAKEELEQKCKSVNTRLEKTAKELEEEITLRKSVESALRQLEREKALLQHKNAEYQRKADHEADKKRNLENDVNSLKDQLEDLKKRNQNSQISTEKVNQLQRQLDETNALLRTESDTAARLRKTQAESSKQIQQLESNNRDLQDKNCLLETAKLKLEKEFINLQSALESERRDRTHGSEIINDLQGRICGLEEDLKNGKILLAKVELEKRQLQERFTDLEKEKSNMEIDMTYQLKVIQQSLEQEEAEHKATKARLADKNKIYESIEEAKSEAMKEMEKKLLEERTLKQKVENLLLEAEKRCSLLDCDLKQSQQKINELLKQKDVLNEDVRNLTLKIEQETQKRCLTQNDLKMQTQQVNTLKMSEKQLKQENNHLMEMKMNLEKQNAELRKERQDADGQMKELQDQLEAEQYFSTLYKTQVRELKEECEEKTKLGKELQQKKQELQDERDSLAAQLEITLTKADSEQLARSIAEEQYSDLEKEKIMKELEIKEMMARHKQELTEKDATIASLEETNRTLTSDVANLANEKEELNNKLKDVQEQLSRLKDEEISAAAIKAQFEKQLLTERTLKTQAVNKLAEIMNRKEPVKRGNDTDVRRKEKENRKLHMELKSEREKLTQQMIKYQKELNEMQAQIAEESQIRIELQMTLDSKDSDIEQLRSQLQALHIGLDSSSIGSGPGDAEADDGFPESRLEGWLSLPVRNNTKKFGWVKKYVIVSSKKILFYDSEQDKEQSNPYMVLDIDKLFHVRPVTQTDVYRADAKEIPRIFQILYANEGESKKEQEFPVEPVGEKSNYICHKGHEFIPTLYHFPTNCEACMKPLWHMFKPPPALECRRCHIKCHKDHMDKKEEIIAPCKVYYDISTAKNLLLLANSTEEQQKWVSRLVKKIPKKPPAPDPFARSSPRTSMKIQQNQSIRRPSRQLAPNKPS

`CNC(=O)c1cncc(/C=C/c2ccccc2C)c1`: the inhibition in experiment [1] was 3.79%; in [2], 3.31%; in experiment [3] it was 4.34%; in [4], 4.05%; in experiment [5] it was 5.68%; in experiment [6], 2.97%. Further, the inhibition in experiment [7] was determined as 5.05%; in experiment [8], 3.99%; in experiment [9], 6.15%; in [10] it was 1.2%; in experiment [11] it was 1.27%; in experiment [12], 4.29%. For the same compound, the inhibition in experiment [13] was found to be 8.78%; in experiment [14], 2.39%; in experiment [15], 4.99%; in experiment [16], 2.14%; in [17] it was 3.84%; in experiment [18] it was 0.87%. In addition, the inhibition is 2.74% in experiment [19] and 0.45% in experiment [20].
Take `Fc1ccc(Nc2nccc(-c3c(-c4ccc(C(F)(F)F)cc4)nn4ncccc34)n2)cc1F`: the inhibition in experiment [1] worked out at 3.98%; in experiment [2] it was 5.05%; in experiment [3], 4.35%; in experiment [4], 2.4%; in experiment [5], 3.28%; in [6] it was 0.92%. The inhibition in experiment [7] was 2.82%; in experiment [8] it was 0.62%; in experiment [9] it was -1.3%; in experiment [10] it was 0.45%; in [11] it was 2.54%; in [12], 1.24%. Moreover, the inhibition in experiment [13] was 2.36%; in experiment [14] it was 0.24%; in experiment [15], -0.46%; in [16], -0.49%; in experiment [17] it was -1.74%; in experiment [18], 1.11%. Besides, the inhibition in experiment [19] is 2.41%; in experiment [20], 1.29%.
On to `COc1c(C(N)=O)cc(-c2ccc(Cl)cc2)cc1-c1ccc(S(N)(=O)=O)cc1`, for which the inhibition in [1] was 1.99%; in [2], 4.57%; in experiment [3], 4.42%; in experiment [4], 4.35%; in experiment [5], 9.49%; in experiment [6], 3.98%. Moreover, the inhibition amounted to 8.49% in [7]; 1.69% in [8]; 3.72% in experiment [9]; 2.98% in experiment [10]; 3.19% in experiment [11]; 2.99% in [12]. Moreover, the inhibition in experiment [13] worked out at 5.06%; in experiment [14], 1.96%; in experiment [15], 2.12%; in experiment [16] it was 1.72%; in [17], 2.53%; in [18] it was 2.4%. The inhibition turned out to be 2.98% in experiment [19] and 2.25% in experiment [20].
Take `CS(=O)(=O)CCNCc1ccoc1-c1ccc2ncnc(Nc3ccc(OCc4ccccc4)cc3)c2c1`: the inhibition was 1.7% in experiment [1]; 0.9% in experiment [2]; 1.39% in [3]; -0.04% in [4]; 0.54% in [5]; -0.54% in [6]. The inhibition is -1.25% in experiment [7]; 0.33% in [8]; -0.34% in [9]; -1.21% in experiment [10]; -0.69% in experiment [11]; -1.1% in experiment [12]. Also, the inhibition in [13] is 0.07%; in experiment [14], 0.19%; in [15], -0.1%; in experiment [16] it was -0.27%; in experiment [17], -0.04%; in experiment [18], 1.27%. For the same compound, the results for the inhibition in [19] and in experiment [20] were 1.14% and -0.31%, respectively.
`COc1cc(N2CCN(C(C)C)CC2)ccc1Nc1nc(Nc2cccc(F)c2C(=O)O)c2cc[nH]c2n1`: the inhibition in experiment [1] was determined as 4.66%; in [2], 4.61%; in experiment [3] it was 4.8%; in experiment [4], 1.6%; in [5], 5.7%; in experiment [6], 1.77%. Besides, the inhibition in [7] worked out at 3.84%; in experiment [8], 1.23%; in experiment [9], 2.86%; in experiment [10], 0.41%; in [11], 2.22%; in experiment [12], 2.05%. Moreover, the inhibition in [13] stood at 5.77%; in experiment [14], 4.06%; in [15], 16%; in experiment [16], 2.18%; in [17] it was 11.6%; in [18], 0.99%. Besides, the inhibition in experiment [19] was 5.21%; in experiment [20], 2.17%.

(Values after ChEMBL document CHEMBL1961873, “Compounds: GSK PKIS; Assays: Nanosyn kinase panel” (2012).)
